Results taken from ChEMBL document CHEMBL4649997, “Data for probe TP-472” (2021).

Legend:
[1] = biological target: Bromodomain-containing protein 4 (Homo sapiens) (UniProt O60885); conditions: Compound concentration 10.0 uM, Protein concentration 2.0 uM
[2] = biological target: T1, Transcription intermediary factor 1-alpha (Homo sapiens) (UniProt O15164); conditions: Compound concentration 10.0 uM, Protein concentration 2.0 uM
T1 sequence (whole entry): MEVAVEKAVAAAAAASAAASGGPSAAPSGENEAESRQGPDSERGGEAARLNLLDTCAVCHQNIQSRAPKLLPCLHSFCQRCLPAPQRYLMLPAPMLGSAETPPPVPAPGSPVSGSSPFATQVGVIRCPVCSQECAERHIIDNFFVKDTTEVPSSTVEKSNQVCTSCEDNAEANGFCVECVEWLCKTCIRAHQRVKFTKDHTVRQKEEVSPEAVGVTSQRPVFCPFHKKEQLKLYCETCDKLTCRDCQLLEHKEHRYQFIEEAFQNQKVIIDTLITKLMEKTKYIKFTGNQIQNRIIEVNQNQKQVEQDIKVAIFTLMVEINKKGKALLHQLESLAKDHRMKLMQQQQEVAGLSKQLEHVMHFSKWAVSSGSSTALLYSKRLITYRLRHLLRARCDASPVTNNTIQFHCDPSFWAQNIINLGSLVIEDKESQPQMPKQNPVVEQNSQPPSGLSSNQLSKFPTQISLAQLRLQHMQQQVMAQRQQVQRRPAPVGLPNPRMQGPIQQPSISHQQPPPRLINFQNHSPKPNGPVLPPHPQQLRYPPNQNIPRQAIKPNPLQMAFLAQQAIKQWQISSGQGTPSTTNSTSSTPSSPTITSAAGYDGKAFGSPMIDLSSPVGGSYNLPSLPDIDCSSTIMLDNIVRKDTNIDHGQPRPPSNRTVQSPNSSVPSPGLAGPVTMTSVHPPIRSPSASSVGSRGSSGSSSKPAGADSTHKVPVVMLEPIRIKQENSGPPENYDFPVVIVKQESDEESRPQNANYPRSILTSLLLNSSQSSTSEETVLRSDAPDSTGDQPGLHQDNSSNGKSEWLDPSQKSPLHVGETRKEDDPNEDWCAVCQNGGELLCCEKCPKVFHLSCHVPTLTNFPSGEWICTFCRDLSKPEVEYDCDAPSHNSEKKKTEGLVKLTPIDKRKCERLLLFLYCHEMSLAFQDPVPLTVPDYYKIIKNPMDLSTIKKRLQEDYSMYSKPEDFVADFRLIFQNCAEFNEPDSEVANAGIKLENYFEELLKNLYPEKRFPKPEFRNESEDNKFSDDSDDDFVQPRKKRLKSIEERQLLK

With CC(=O)c1cc(-c2cc(C(=O)NC3CC3)ccc2C)c2ncccn12 as the compound, how does the ΔTm [1] read?
The ΔTm was 0.28 °C.

And the ΔTm [2]?
Its ΔTm is 0.37 °C.
